# Assay outcomes: PubChem, Broad Institute
# Only some compounds are listed: those with a hit (about 2.3% of all), similar ones and a draw of the others.
# Pf Dd2 growth = inhibitors of Plasmodium falciparum Dd2 growth | P. falciparum Dd2 growth, SYBR Green, 72 h; active compounds read low | activity change, % at 10 µM | 94,000 tested, 2.3% active | AID 1159554; in the data active = activity change below about -80%; inconclusive = no clear call, values can overlap the other calls
# C diff HTS = blocks growth of Clostridium difficile. Clostridium difficile clinical isolate growth, OD600, 24 h; active compounds read low. growth activity, negative = inhibition, % at 16 µg/mL (by protocol). 86,000 tested, 0.25% active. AID 1259249;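 active = mean growth activity at or below -80% and every replicate also at or below -80%; inconclusive = mean at or below -80% but some replicate above -80%; inactive = mean growth activity above -80%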;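 note: 0% = DMSO wells and -100% = levofloxacin 16 µg/mL wells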
# Numbers without * were called inactive; ? = inconclusive; / = no result given; ! = a repeat was not active.
SMILES,Pf Dd2 growth,C diff HTS
C[C@@H]1CCCCO[C@H](CN(C)C(=O)Nc2ccc(C(F)(F)F)cc2)[C@@H](C)CN([C@@H](C)CO)C(=O)c2cc(NC(=O)c3ccccc3)ccc2O1,-83*,7
COc1ccccc1CN1C[C@@H](C)[C@H](OC)CN(C)C(=O)c2cc(NC(=O)Nc3ccccc3OC)ccc2OC[C@H]1C,-89*,/
O=C(C[C@H]1CC[C@H]2[C@@H](COC[C@@H](O)CN2C(=O)Nc2ccc(Cl)c(Cl)c2)O1)NC1CCC1,/,-99*!
C[C@H]1CN([C@@H](C)CO)C(=O)c2c(c3ccccc3n2C)-c2ccccc2CO[C@@H]1CN(C)S(=O)(=O)c1ccccc1,-79,/
O=C(C[C@H]1CC[C@H]2[C@@H](COC[C@@H](O)CN2C(=O)Nc2ccc(Cl)c(Cl)c2)O1)NCc1ccc(F)cc1,-8,-53
C[C@@H]1CCCCO[C@H](CN(C)S(=O)(=O)c2cn(C)cn2)[C@@H](C)CN([C@@H](C)CO)C(=O)c2cc(NC(=O)Cc3ccccc3)ccc2O1,-24,-1
C[C@@H]1CCCCO[C@@H](CN(C)CC2CCCCC2)[C@H](C)CN([C@@H](C)CO)C(=O)c2cc(NC(=O)CCCCCC(=O)Nc3ccccc3N)ccc2O1,-81*,-2
CCCC(=O)N1CC2(CN(C(=O)Nc3cccc(F)c3)C2)c2c(n(C)c3cc(OC)ccc23)[C@H]1CO,-82*,8
Cc1ccc(S(=O)(=O)Nc2ccc3c(c2)C(=O)N([C@H](C)CO)C[C@@H](C)[C@@H](CN(C)Cc2ccccc2)OCCCC[C@@H](C)O3)cc1,-83*,1
COc1ccc2c3c([nH]c2c1)[C@@H](CO)N(Cc1ccccc1Cl)CC31CCN(C(=O)C2CC2)CC1,-87*,7
CN(C[C@@H]1N[C@H](CO)[C@@H]1c1ccc(C#CCC2CCCC2)cc1)S(C)(=O)=O,-11,-11
COc1cccc(NC(=O)N(C)C[C@@H]2Oc3cc(C#Cc4ccccc4)ccc3S(=O)(=O)N([C@@H](C)CO)C[C@@H]2C)c1,-91*,-7
COc1ccc(NC(=O)N(C)C[C@H]2OCCCC[C@@H](C)Oc3ccc(NC(=O)Nc4cccc5ccccc45)cc3C(=O)N([C@@H](C)CO)C[C@H]2C)cc1,-76,-1
COc1ccc2c3c([nH]c2c1)[C@H](CO)N(C(=O)Cc1ccccc1)CC31CCN(C(=O)Nc2ccccc2F)CC1,-91*,2
C[C@@H]1CCCCO[C@H](CN(C)C(=O)Nc2cccc3ccccc23)[C@H](C)CN([C@@H](C)CO)C(=O)c2cc(NC(=O)Nc3ccc(F)cc3)ccc2O1,-83*,7
CC(C)CC#Cc1cnc2c(c1)C(=O)N([C@@H](C)CO)C[C@@H](C)[C@@H](CN(C)C(=O)Nc1cc(F)ccc1F)O2,-57,3
C[C@H](CO)N1C[C@H](C)[C@H](CN(C)S(=O)(=O)c2ccc(F)cc2)Oc2ccc(NC(=O)C3CC3)cc2CC1=O,-22,-1
COc1ccc(NC(=O)N(C)C[C@@H]2Oc3ccc(NC(=O)Cc4cn(C)c5ccccc45)cc3CC(=O)N([C@@H](C)CO)C[C@@H]2C)cc1,-46,0
C[C@@H]1CN([C@@H](C)CO)C(=O)c2cc(NC(=O)C3CCCCC3)ccc2O[C@@H](C)CCCCO[C@H]1CN(C)C(=O)Nc1cccc2ccccc12,-78,-4
C[C@@H]1CCCCO[C@@H](CN(C)Cc2ccc(Cl)c(Cl)c2)[C@@H](C)CN([C@H](C)CO)C(=O)c2cc(NC(=O)Nc3ccc(F)cc3)ccc2O1,13,/
C[C@@H]1CN([C@H](C)CO)C(=O)c2cc(NC(=O)Nc3cccc4ccccc34)ccc2O[C@@H](C)CCCCO[C@H]1CN(C)C(=O)Nc1ccc(C(F)(F)F)cc1,-59,-9
C[C@H](CO)N1C[C@H](C)[C@H](CN(C)Cc2ccc3c(c2)OCO3)Oc2ncc(-c3ccccc3)cc2C1=O,-2,4
O=C(C[C@@H]1CC[C@@H](NC(=O)CCN2CCCCC2)[C@@H](CO)O1)NCc1ccc(Cl)c(Cl)c1,-8,/
C[C@H](CO)N1C[C@H](C)[C@H](CN(C)C(=O)Nc2ccc(F)cc2)Oc2ncc(C#Cc3cccc(F)c3)cc2C1=O,-8,59
C[C@@H]1CN([C@@H](C)CO)C(=O)c2cccc(NC(=O)CCCCCC(=O)Nc3ccccc3N)c2O[C@H]1CN(C)C(=O)Nc1ccc(C(F)(F)F)cc1,-84*,0
SMILES,Pf Dd2 growth,C diff HTS
CCCNC(=O)C[C@H]1CC[C@H]2[C@@H](COC[C@@H](O)CN2C(=O)c2ccccn2)O1,12,/
COc1ccc(CN(C)C[C@H]2OCCCC[C@H](C)Oc3ccc(NC(=O)Nc4cccc5ccccc45)cc3C(=O)N([C@H](C)CO)C[C@@H]2C)cc1,-44,-16
Cc1cccc(S(=O)(=O)N2C[C@@H]3N[C@H](C2)C3c2ccc(-c3cncnc3)cc2)c1 (stereo partly drawn),-28,-3
COc1ccc2c3c([nH]c2c1)[C@H](CO)N(Cc1ccccc1F)CC31CCN(C(=O)C2CCCC2)CC1,-18,-11
CN1C(=O)c2cc(NC(=O)c3cccc(F)c3)ccc2OC[C@H]2O[C@@H](CC(=O)N3CCc4ccccc4C3)CC[C@H]21,-2,-7
CN(C)CC(=O)N[C@@H]1CC[C@H](CC(=O)NCCN2CCCCC2)O[C@@H]1CO,17,-1
C[C@H]1CN([C@@H](C)CO)S(=O)(=O)c2ccc(C#CC3(O)CCCC3)cc2O[C@H]1CN(C)C(=O)c1ccccc1,-46,-2
CO[C@H]1CN(C)C(=O)c2ccc(NC(=O)C3CCCCC3)cc2OC[C@@H](C)N(C(=O)c2ccccc2)C[C@H]1C,-30,/
COc1ccc(S(=O)(=O)Nc2cccc3c2O[C@H](CN(C)Cc2ccc(C(=O)Nc4ccccc4N)cc2)[C@@H](C)CN([C@H](C)CO)C3=O)cc1,-31,-3
C[C@H]1CCCCO[C@@H](CN(C)Cc2ccc3c(c2)OCO3)[C@@H](C)CN([C@@H](C)CO)C(=O)c2cc(NC(=O)Nc3ccc(C(F)(F)F)cc3)ccc2O1,-89*,-19
C[C@@H]1CN([C@H](C)CO)S(=O)(=O)c2ccc(-c3ccc(F)cc3)cc2O[C@H]1CN(C)C(=O)C1CCC1,-34,/
Cc1noc(C)c1S(=O)(=O)Nc1ccc2c(c1)C(=O)N([C@H](C)CO)C[C@H](C)[C@H](CN(C)S(=O)(=O)c1cccs1)OCCCC[C@@H](C)O2,-21,-7
C[C@@H]1CCCCO[C@H](CN(C)CC2CCCCC2)[C@@H](C)CN([C@H](C)CO)C(=O)c2cc(NC(=O)Nc3cccc4ccccc34)ccc2O1,-71,11
CCC(=O)N(C)C[C@@H]1Oc2cc(C#Cc3ccccc3)ccc2S(=O)(=O)N([C@H](C)CO)C[C@@H]1C,-72,-7
COc1ccc(CN(C)C[C@@H]2Oc3ccc(NC(=O)CCCN(C)C)cc3C(=O)N([C@@H](C)CO)C[C@H]2C)cc1,19,4
C[C@@H]1CCCCO[C@H](CN(C)S(=O)(=O)c2ccc(Cl)cc2)[C@@H](C)CN([C@H](C)CO)C(=O)c2cc(NC(=O)C3CCCCC3)ccc2O1,-58,0
Cc1noc(C)c1NC(=O)N(C)C[C@H]1Oc2ccc(NC(=O)C3CC3)cc2CC(=O)N([C@@H](C)CO)C[C@H]1C,-83*,4
OC[C@@H]1[C@@H](c2ccccc2)C2(CN(CC3CC3)C2)N1Cc1ccc(F)cc1,-88*,18
C[C@@H]1CN([C@@H](C)CO)C(=O)c2cc(NC(=O)c3ccccc3)ccc2O[C@@H](C)CCCCO[C@@H]1CN(C)S(=O)(=O)c1ccc(Cl)cc1,-86*,14
